Source: PubChem (National Center for Advancing Translational Sciences (NCATS))
Hits are enriched below; roughly 0.77% of the tested compounds scored in any of these assays.
Vif-APOBEC3F blk – Vif-A3F binding inhibition. HeLa A3F-eYFP + Vif (tagged APOBEC3F with the HIV-1 protein that degrades it), YFP fluorescence increase. hit rate 0.2% among 390,000. Potency, µM (top dose mostly 46.1 µM), for the others: at the top dose activity, negative = active; also: potency is read from the fitted curve at half-maximal effect; % of control where 0% means no effect; nearly all actives have a fitted effect of over 65% in size
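HeLa cells stably expressing Vif plus C-terminally eYFP-tagged A3F were seeded, incubated overnight at 37 deg C, dosed with compound, incubated overnight again at 37 deg C. Yellow fluorescence (Ex 488/Em 500-530) reported blocked Vif-mediated A3F-eYFP degradation.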
Vif-APOBEC3G blk – Vif-A3G binding inhibition. Q9HC16. HeLa A3G-eYFP + Vif (tagged APOBEC3G with the HIV-1 protein that degrades it), YFP fluorescence, overnight. Potency, µM (series often up to 46.1 µM), inactives show at the highest dose activity, negative = active, most hits filed as inhibitors. hit rate 0.076% among 410,000. AID 602310; also: potency is read from the fitted curve at half-maximal effect; % is scaled to controls: 0 for no effect and ±100 for the full control effect; nearly all actives have a fitted effect of over 60% in size
Target sequence (Q9HC16 whole entry, looked up): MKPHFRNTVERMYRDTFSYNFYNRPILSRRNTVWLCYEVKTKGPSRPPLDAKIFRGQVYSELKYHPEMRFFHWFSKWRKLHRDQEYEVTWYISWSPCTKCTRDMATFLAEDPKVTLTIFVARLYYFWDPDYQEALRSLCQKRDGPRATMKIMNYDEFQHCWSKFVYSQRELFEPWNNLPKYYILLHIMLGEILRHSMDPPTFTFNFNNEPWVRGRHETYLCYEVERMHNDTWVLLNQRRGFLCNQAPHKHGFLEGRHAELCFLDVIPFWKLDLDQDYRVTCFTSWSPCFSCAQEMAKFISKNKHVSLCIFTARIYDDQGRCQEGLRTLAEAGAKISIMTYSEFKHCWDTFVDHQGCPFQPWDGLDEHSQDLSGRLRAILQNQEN
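Read-out is eYFP fluorescence (Ex 488/Em 500-530) from Vif-expressing HeLa A3G-eYFP cells; more signal means A3G escaped Vif-mediated degradation. Cells plated overnight, compound pinned in, incubated overnight at 37 deg C.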
RGS12 GoLoco inh – RGS12 GoLoco-Gai1 interaction inhibition | hit rate 0.44% among 230,000 | Gai1:RGS12 GoLoco peptide FP, rhodamine, 10 min | Potency, µM (titrated, usually from 61.6 µM), without a hit: top-dose activity, negative = inhibition, hits mostly inhibitors; active = well fitted inhibition curve with a large enough effect, not every such curve was filed as active; inactive = no such curve, though single readings can be large or run the other way; also: potency is read from the fitted curve at half-maximal effect; % is scaled to controls: 0 for no effect and ±100 for the full control effect; nearly all actives have a fitted effect of over 30% in size
Target sequence (P63096 whole entry, looked up): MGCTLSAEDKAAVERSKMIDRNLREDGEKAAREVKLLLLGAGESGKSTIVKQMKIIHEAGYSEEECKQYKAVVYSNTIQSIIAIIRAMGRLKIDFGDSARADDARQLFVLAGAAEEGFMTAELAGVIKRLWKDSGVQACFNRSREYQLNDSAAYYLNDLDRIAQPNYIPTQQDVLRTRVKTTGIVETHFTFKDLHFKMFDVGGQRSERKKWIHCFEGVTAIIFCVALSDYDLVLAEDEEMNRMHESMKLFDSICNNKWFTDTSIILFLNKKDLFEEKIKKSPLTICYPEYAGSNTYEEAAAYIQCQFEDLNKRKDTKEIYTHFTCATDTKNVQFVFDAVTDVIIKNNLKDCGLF
IL2 activator – activators of IL-2; activation, % (series mostly up to about 46 µM); IL-2 activation reporter assay, cell-based qHTS; stimulated with anti-CD3/CD4/CD28 beads; in transgenic mouse T cells; hit rate 0.065% among 360,000; in the data active = activation above about 50%; inconclusive = mostly about 30% to 49%; also: 0% is about no effect
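Unstimulated transgenic mouse T cells, 750 per well, received compound and, after 60 minutes, anti-CD3/anti-CD4 bead plus anti-CD28 stimulation. EGFP and DsRed were quantified after 18 hours.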
KAT2A inh – blocks human GCN5L2 histone acetyltransferase; Q92830; GCN5L2 HAT assay, ThioGlo1 CoA-SH fluorescence; Potency, µM (highest dose often 58.9 µM), without a hit: at the top dose activity change, negative = inhibition, usual class: inhibitors; hit rate 0.21% among 390,000; AID 504327; also: potency is read from the fitted curve at half-maximal effect; % is scaled to controls: 0 for no effect and ±100 for the full control effect
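Preincubate 20nM GCN5L2 with compound 15 min, RT → add 50uM ThioGlo1 + 75uM H3(1-25) + 70uM acetyl-CoA → read fluorescence 0 and 20 min. Primary qHTS; fluorescent artifacts likely.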
PKM2 activator – activators of human pyruvate kinase M2; P14618; purified PKM2, Kinase-Glo ATP luminescence, activation; response scale: 0% is enzyme alone, no compound; Potency, µM (highest dose often 57.5 µM), inactives show at the highest dose activation, usual class: activators; hit rate 0.34% among 260,000; also: potency is read from the fitted curve at half-maximal effect; % is scaled to controls: 0 for no effect and ±100 for the full control effect; nearly all actives have a fitted effect of over 55% in size
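Kinase-Glo luminescence reports ATP generated from ADP (0.1 mM) and PEP (0.5 mM) by purified hPK-M2 after 1 h at room temperature, pH 7.2 imidazole buffer; intermediate enzyme activity allows detecting inhibitors and activators.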
* hit, by the source's call; ? = inconclusive; · = not tested or not shown; ! = repeats disagree; [ ] = another dose, or the depositor's remark. Unless noted, calls follow the shape of the dose curve; as a rule, active = well fitted curve in the direction sought with a large enough effect; inconclusive = small, poorly fitted or top-dose-only effect, or another doubt; inactive = no such curve, though single readings can be large; an effect the other way counts as inactive or inconclusive.

SMILES	Vif-APOBEC3F blk	Vif-APOBEC3G blk	RGS12 GoLoco inh	IL2 activator	KAT2A inh	PKM2 activator
COC(=O)C1=C(c2cccc(OC)c2OC)C[C@@H]2CC[C@H]1N2C(=O)NC(C)C	2%	-4%	·	1	·	·
[Hg+][c]1ccccc1	·	-14%	·	·	0.45µM*	·
CN[C@@H](C)[C@H](O)c1ccccc1	·	0%	2µM*	·	·	·
O=C(O)/C=C/C(=O)O	2%	-1%	7%	0	2%	·
CCCCC/C=C\C/C=C\C/C=C\C/C=C\CCCC(=O)Nc1ccc(O)cc1	·	·	2%	·	-19%	6%
CC/C=C\C/C=C\C/C=C\C/C=C\C/C=C\CCCC(=O)NCCCC(=O)O	·	·	0%	·	·	·
Cc1cccc(OP(N)(=O)Oc2cccc(C)c2C)c1C	-2%	3%	-2%	3	1%	0%
C[C@]12CC[C@@H]3c4cc(O)c(O)cc4CC[C@H]3[C@@H]1CC[C@@H]2O	-6%	?	7.9µM*	0	-15%	?
CCCCN1C(=O)/C(=C/c2ccc(N3CCCCCC3)cc2)C(=O)NC1=S	·	·	309%	·	33%	3%
O=C(Nc1ccccc1)N1CCC2(CC1)CCN(C(=O)Oc1ccccc1)CC2	·	·	5%	·	5%	·
COc1ccc(N2C(=O)/C(=C/c3ccc(C)o3)C(=O)NC2=S)cc1	0%	2%	·	-1	-8%	·
[Cd+2].[Cl-].[Cl-]	·	·	2%	·	·	·
Cc1ccc(O)cc1	·	·	-4%	·	4%	·
Cc1ccc(N2C(=O)NC(=O)/C(=C\C=C\c3ccco3)C2=O)cc1C	22µM*	?	120%	4	-14%	?
Cc1ncc(CN2CCCC(C(=O)c3cccc(OC(C)C)c3)C2)s1 (stereo unspecified)	4%	0%	-6%	0	20µM*	-3%
Cc1ccc(/C=C2/C(=O)NC(=O)N(CCc3ccc(F)cc3)C2=O)s1	8.9µM*	2%	170%	-1	-11%	2%
CN1CCC(O)(c2cccs2)C(C(=O)c2cccs2)C1 (stereo unspecified)	7%	-14%	·	-1	-7%	5%
Brc1cccc(CNCCc2ccc3c(c2)OCO3)c1	1%	4%	·	0	-2%	-3%
[O-][Cl+2]([O-])O	·	·	11µM*	·	·	·
CCCCC/C=C\C/C=C\C/C=C\C/C=C\CCCC(=O)NCCCC(=O)O	·	·	8%	·	14µM*	·
CN1CC=C2C(C#N)=C(N)C(C#N)(C#N)C(c3ccncc3)C2C1 (stereo unspecified)	0%	1%	25µM*	2	-25%	5%
CCOC(=O)c1c(-n2c(C)cc(/C=C3\C(=O)NC(=O)N(C)C3=O)c2C)sc2c1CCCC2	1%	1%	5%	-1	-2%	16µM*
Cc1ccc(/C=C2\C(=O)NC(=O)N(CCc3ccc(F)cc3)C2=O)s1	-14%	2%	125%	0	-3%	-6%
CCOc1ccc(-c2nc3ccc(-c4nc5ccc(N6CCN(C)CC6)cc5[nH]4)cc3[nH]2)cc1	·	·	34%	·	11µM*	·
CC[N+](C)(CC)CCCOC(=O)C(O)(c1ccccc1)C1CCCCC1 (stereo unspecified)	6%	0%	6.3µM*	0	-3%	-2%
SMILES	Vif-APOBEC3F blk	Vif-APOBEC3G blk	RGS12 GoLoco inh	IL2 activator	KAT2A inh	PKM2 activator
CCN1C(=O)/C(=C\c2ccc([N+](=O)[O-])s2)C(=O)NC1=S	·	·	-11%	·	8.9µM*	15%
CCCCC/C=C\C/C=C\C/C=C\C/C=C\CCCC(=O)N(Cc1ccc(O)c(Cl)c1)Cc1ccc(O)c(Cl)c1	·	·	40µM*	·	?	·
c1ccc(-c2ccccc2)cc1	·	·	3%	·	·	·
CCOC(=O)c1c(NS(=O)(=O)c2ccccc2)n(CCCOC)c2nc3ccccc3nc12	2%	-16%	11%	-1	22µM*	-3%
COc1ccc(CCNCc2sccc2C)cc1OC	-3%	3%	25µM*	-1	-12%	2%
COc1cc([N+](=O)[O-])c2nc(C)ccc2c1[N+](=O)[O-]	-27%	?	·	0	·	·
CCC[N+]12CCC(CC1)C(C(O)(c1ccccc1)c1ccccc1)C2 (stereo unspecified)	2%	0%	10%	0	-3%	-4%
CCOC(=O)C1(CCc2ccccc2)CCN(Cc2cccc3c2OCO3)CC1	-23%	0%	5%	-4	1%	32µM*
COc1cc2c(cc1OC)CN(c1ccc([N+](=O)[O-])c(C(F)(F)F)c1)CC2	-2%	-1%	1%	-1	17%	2%
CCOC(=O)c1c(N)n(CCCOC(=O)c2ccco2)c2nc3ccccc3nc12	7%	-13%	14%	-2	-9%	2%
CCCCC/C=C\C/C=C\C/C=C\C/C=C\CCCC(=O)NCC(=O)O	·	·	33%	·	6.3µM*	·
CC(=O)Oc1c2c(c(CC=C(C)C)c3c1C(=O)C1=CC4CC5C(C)(C)OC(C/C=C(\C)C(=O)O)(C4=O)[C@]15O3)OC(C)(CCC=C(C)C)C=C2 (stereo partly specified)	·	·	-12%	·	16µM*	·
[Cl-].[Cl-].[Hg+2]	·	·	-99%	·	0.14µM*	·
C#C[C@@]1(O)CCC2C3CCC4=C/C(=N/OCC(=O)NC(C(=O)O)C(C)O)CC[C@]4(C)C3CC[C@@]21C (stereo partly specified)	-19%	1%	·	-3	4%	·
O=C1NC(=O)N(Cc2ccc(F)cc2)C(=O)/C1=C\c1ccoc1	25µM*	2%	62%	5	?	-29%
COc1cccc2c1C(=O)c1c(O)c3c(c(O)c1C2=O)C[C@](O)(/C(C)=N\O)C[C@@H]3O[C@H]1C[C@H](N)[C@@H](O)[C@H](C)O1	·	·	0.63µM*	·	·	·
CCCCC/C=C\C/C=C\C/C=C\C/C=C\CCCC(=O)NCc1ccoc1	·	·	30%	·	14µM*	·
CC(C)CCNC(=O)CN1C(=O)CN=C(c2ccccc2)c2ccccc21	0%	-6%	-3%	-3	3%	0%
O=C(c1cccc(C(F)(F)F)c1)C1CCCN(Cc2ncc[nH]2)C1 (stereo unspecified)	14%	-3%	0%	1	0.16µM*	2%
